From PubChem BioAssay (NCI) come the findings set out here.

Among the test systems are NCI-H23 lung; NCI-H226 lung; NCI-H322M lung; HOP-62 NSCLC; NCI-H460 lung; HOP-92 NSCLC; A549/ATCC NSCLC; 786-0 renal; COLO 205 colon; DU-145 prostate; K-562 leukemia; MALME-3M melanoma; MDA-MB-231 breast; RXF 393 renal; SF-268 CNS; SF-295 CNS; SF-539 CNS; UACC-257 melanoma; M14 melanoma; NCI-H522 lung.
Common to all, as to assay: NCI-60 one-dose screen, 48 h (100 = growth as untreated, 0 = no growth, -100 = all killed)
Holding throughout (conditions): 10 µM unless noted

This is part of a sample that, as a whole, favours compounds with a hit. Of some 83,000 tested, about 20% had one in any assay.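 Cells were grown in 96-well plates and exposed to the test compound at a single concentration for 48 hours; results are reported as percent growth, with values below 10 considered active.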 A number with no mark means an inactive call. Activity calls are given as the source filed them.

With `CC/C=C1/C(=O)C=C[C@@H]1C/C=C\CCCC(=O)O`, the growth in the assay on NCI-H23 lung was 85.5%; with NCI-H226 lung, 93.3%; with NCI-H322M lung, 113%; with HOP-62 NSCLC, 80.4%; in the assay with NCI-H460 lung, 97.1%; in the assay on HOP-92 NSCLC it was 121%. The growth in the assay with A549/ATCC NSCLC was 87.9%; in the assay on 786-0 renal, 102%; with COLO 205 colon, 108%; in the assay with DU-145 prostate, 98.3%; in the assay with K-562 leukemia it was 25.1%; with MALME-3M melanoma, 101%. In addition, the growth was 79.4% with MDA-MB-231 breast; 110% in the assay with RXF 393 renal; 92.4% in the assay with SF-268 CNS; 101% in the assay on SF-295 CNS; 101% in the assay on SF-539 CNS; 73.9% in the assay with UACC-257 melanoma. Besides, in the assay with M14 melanoma, the growth was 77.5%.
Consider `CCOc1ccccc1-c1cc(-c2cccs2)c(C#N)c(=O)[nH]1`, for which the growth in the assay on NCI-H23 lung was 86.1%; in the assay on NCI-H226 lung, 90.9%; in the assay with NCI-H322M lung it was 83.9%; in the assay on HOP-62 NSCLC, 81.5%; in the assay on NCI-H460 lung, 93.8%; in the assay on HOP-92 NSCLC, 64.7%. Also, the growth was 91.2% in the assay with A549/ATCC NSCLC; 92.1% in the assay with 786-0 renal; 114% in the assay on COLO 205 colon; 111% in the assay on DU-145 prostate; 48.6% in the assay on K-562 leukemia; 84.9% with MALME-3M melanoma. In addition, the growth is 89% in the assay on MDA-MB-231 breast; 79.6% in the assay on RXF 393 renal; 92.5% with SF-268 CNS; 93.6% with SF-295 CNS; 87.3% in the assay with SF-539 CNS; 101% in the assay with UACC-257 melanoma. Besides, the growth in the assay on M14 melanoma was 85.1%.
Turning to `CC1SC(c2ccc(OCc3ccccc3)cc2)N(NC(=O)C(O)(c2ccccc2)c2ccccc2)C1=O` (stereo not drawn), the growth in the assay with NCI-H23 lung is 61%; in the assay on NCI-H226 lung, 84.5%; in the assay with NCI-H322M lung it was 49.1%; in the assay with HOP-62 NSCLC, 79%; in the assay on NCI-H460 lung, 38.5%; with HOP-92 NSCLC, 50.7%. Also, the growth in the assay with A549/ATCC NSCLC was 49.3%; in the assay on 786-0 renal, 59.6%; in the assay on COLO 205 colon it was 30.8%; with DU-145 prostate, 89.6%; with K-562 leukemia it was 40.9%; in the assay with MALME-3M melanoma, 72.3%. Further, the growth with MDA-MB-231 breast is 76.5%; in the assay on RXF 393 renal, 51.4%; in the assay with SF-268 CNS, 71.4%; in the assay with SF-295 CNS, -20.7% (active); in the assay on SF-539 CNS, 74.4%; in the assay with UACC-257 melanoma, 78.3%. Moreover, the growth in the assay on M14 melanoma is 57.2%.
With `Cc1cc(Cl)ccc1Nc1nc(C(F)(F)F)ccc1C(=O)N/N=C/c1ccc(N(C)C)cc1`, the growth was 30.5% in the assay on NCI-H23 lung; 51.1% with NCI-H226 lung; 25.7% in the assay with NCI-H322M lung; 24% with HOP-62 NSCLC; 20.3% with NCI-H460 lung; 18.7% with HOP-92 NSCLC. The growth with NCI-H522 lung was 7.24% (active); in the assay with A549/ATCC NSCLC it was 18.2%; with 786-0 renal it was 16.8%; with DU-145 prostate it was 40.3%; in the assay on K-562 leukemia, 18.9%; in the assay on MALME-3M melanoma, 22.1%. Besides, the growth with MDA-MB-231 breast was 22%; with RXF 393 renal, -4.86% (active); with SF-268 CNS, 31.8%; in the assay on SF-295 CNS it was -7.53% (active); in the assay on SF-539 CNS it was 41.4%; in the assay with UACC-257 melanoma, 30%. Further, the growth in the assay on M14 melanoma was 33.9%.
In the case of `CCN(CC)S(=O)(=O)c1cccc(-c2ccc3c(NC(=O)C4CC4)n[nH]c3c2)c1`, the growth was 28.5% [6.25 µM] with NCI-H23 lung; 26.5% [6.25 µM] with NCI-H226 lung; 55.6% [6.25 µM] with NCI-H322M lung; 18.5% [6.25 µM] with HOP-62 NSCLC; 12.3% [6.25 µM] in the assay with NCI-H460 lung; 41.3% [6.25 µM] in the assay with HOP-92 NSCLC. Further, the growth in the assay on A549/ATCC NSCLC was 21.2% [6.25 µM]; in the assay with 786-0 renal, 18.1% [6.25 µM]; in the assay on COLO 205 colon, 3.94% [6.25 µM] (active); with DU-145 prostate it was 25.4% [6.25 µM]; with K-562 leukemia, 9.65% [6.25 µM] (active); in the assay on MALME-3M melanoma, 21.1% [6.25 µM]. The growth in the assay with MDA-MB-231 breast is 38.5% [6.25 µM]; in the assay with RXF 393 renal it was -11.7% [6.25 µM] (active); in the assay on SF-268 CNS, 35.8% [6.25 µM]; in the assay with SF-295 CNS it was 5.94% [6.25 µM] (active); in the assay on SF-539 CNS, -2.68% [6.25 µM] (active); with UACC-257 melanoma, 21.5% [6.25 µM]. In addition, the growth in the assay with M14 melanoma is 8.28% [6.25 µM] (active).
Take `Cc1cc(NCc2cc(Nc3ccnc4cc(Cl)ccc34)ccc2F)nc(N2CCOCC2)n1`: the growth was 43.8% with NCI-H23 lung; 61.2% with NCI-H226 lung; 71.3% with NCI-H322M lung; -9.53% (active) with HOP-62 NSCLC; 39.8% in the assay with NCI-H460 lung; 42.5% with HOP-92 NSCLC. Also, the growth in the assay on A549/ATCC NSCLC was 59.4%; in the assay on 786-0 renal it was 1.21% (active); with COLO 205 colon it was 35.5%; with DU-145 prostate it was 23.8%; with K-562 leukemia, 4.21% (active); in the assay with MALME-3M melanoma it was -0.307% (active). The growth with MDA-MB-231 breast was 19.1%; in the assay on RXF 393 renal it was -3.51% (active); in the assay on SF-268 CNS, 42.4%; in the assay on SF-295 CNS it was -71.6% (active); with SF-539 CNS, -29.4% (active); in the assay with UACC-257 melanoma, 50.8%. For the same compound, the growth in the assay with M14 melanoma was -22.9% (active).
For `O=c1oc2ccccc2c(Cl)c1Cl`, the growth in the assay with NCI-H23 lung is 60.6%; in the assay on NCI-H226 lung, 70.8%; with NCI-H322M lung, 91.5%; in the assay on HOP-62 NSCLC, 83.3%; in the assay on NCI-H460 lung it was 103%; in the assay with HOP-92 NSCLC it was 97.4%. Moreover, the growth with A549/ATCC NSCLC was 89.6%; in the assay with 786-0 renal, 47.3%; in the assay with COLO 205 colon it was 11.8%; in the assay with DU-145 prostate, 107%; in the assay on K-562 leukemia, 37.2%; in the assay with MALME-3M melanoma, 58.5%. In addition, the growth with MDA-MB-231 breast is 62.6%; with RXF 393 renal, 66.6%; with SF-268 CNS it was 86.5%; in the assay with SF-295 CNS, 106%; with SF-539 CNS, 81.3%; in the assay on UACC-257 melanoma, 40%. The growth with M14 melanoma was 17.1%.
